Measured values as given in the supplement of paper PMC12282887.
± gives the standard deviation of the averaged measurements.

How the values were obtained:
Assay in all cases: promoter activity interaction Z-score (Lux/OD deviation from empty-vector control); higher = stronger promoter induction by the compound
[1] = test system: E. coli BW25113 acrABp lux reporter
Summary of the method: (§1)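 E. coli BW25113 luxCDABE reporter strains grew at 37°C in 40 µl LB Lennox in 384-well plates, with OD600 and luminescence read every 30 min for 12 h. After integration over 0–8 h for wild type or 1–9 h for deletion strains, wells under 10% of the median growth value were removed. Each score is the Z-transformed residual of growth-normalised luminescence fitted against a control.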

[2] = test system: E. coli BW25113 micFp lux reporter
Summary of the method: as §1

[3] = test system: E. coli BW25113 ompFp lux reporter
Summary of the method: as §1

[4] = test system: E. coli BW25113 robp lux reporter
Summary of the method: as §1

[5] = test system: E. coli BW25113 soxSp lux reporter
Summary of the method: as §1

[6] = test system: E. coli BW25113 tolCp lux reporter
Summary of the method: as §1

[7] = test system: E. coli BW25113 marRABp lux reporter
Summary of the method: as §1

[8] = 3.7 µg/ml, genetic background: wild type
[9] = 3.7 µg/ml, genetic background: ΔmarA
[10] = 3.7 µg/ml, genetic background: Δrob
[11] = 3.7 µg/ml, genetic background: ΔsoxS
[12] = 7.5 µg/ml, genetic background: wild type
[13] = 7.5 µg/ml, genetic background: ΔmarA
[14] = 7.5 µg/ml, genetic background: Δrob
[15] = 7.5 µg/ml, genetic background: ΔsoxS
[16] = 15 µg/ml, genetic background: wild type
[17] = 15 µg/ml, genetic background: ΔmarA
[18] = 15 µg/ml, genetic background: Δrob
[19] = 15 µg/ml, genetic background: ΔsoxS
[20] = 0.0054 µg/ml, genetic background: wild type
[21] = 0.0054 µg/ml, genetic background: ΔmarA
[22] = 0.0054 µg/ml, genetic background: Δrob
[23] = 0.0054 µg/ml, genetic background: ΔsoxS
[24] = 0.011 µg/ml, genetic background: wild type
[25] = 0.011 µg/ml, genetic background: ΔmarA
[26] = 0.011 µg/ml, genetic background: Δrob
[27] = 0.011 µg/ml, genetic background: ΔsoxS
[28] = 0.022 µg/ml, genetic background: wild type
[29] = 0.022 µg/ml, genetic background: ΔmarA
[30] = 0.022 µg/ml, genetic background: Δrob
[31] = 0.022 µg/ml, genetic background: ΔsoxS
[32] = 0.044 µg/ml, genetic background: wild type

Compound: CC[C@H]1OC(=O)[C@H](C)[C@@H](O[C@H]2C[C@@](C)(OC)[C@@H](O)[C@H](C)O2)[C@H](C)[C@@H](O[C@@H]2O[C@H](C)C[C@H](N(C)C)[C@H]2O)[C@](C)(OC)C[C@@H](C)C(=O)[C@H](C)[C@@H](O)[C@]1(C)O [Clarithromycin]
- promoter activity interaction Z-score [1, 8]: 2.75 ± 0.78
- promoter activity interaction Z-score [1, 9]: -0.666 ± 0.051
- promoter activity interaction Z-score [1, 10]: 2.53 ± 0.28
- promoter activity interaction Z-score [1, 11]: 3.99 ± 2.9
- promoter activity interaction Z-score [1, 12]: 4.86 ± 2
- promoter activity interaction Z-score [1, 13]: 0.0124 ± 0.014
- promoter activity interaction Z-score [1, 14]: 3.88 ± 1.1
- promoter activity interaction Z-score [1, 15]: 5.27 ± 0.95
- promoter activity interaction Z-score [1, 16]: 6.01 ± 2.6
- promoter activity interaction Z-score [1, 17]: 5.11
- promoter activity interaction Z-score [1, 18]: 8.62 ± 0.52
- promoter activity interaction Z-score [1, 19]: 7.67 ± 6.7
- promoter activity interaction Z-score [2, 8]: 0.345 ± 0.84
- promoter activity interaction Z-score [2, 9]: -0.264 ± 0.18
- promoter activity interaction Z-score [2, 10]: 0.13 ± 0.36
- promoter activity interaction Z-score [2, 11]: 0.346 ± 0.31
- promoter activity interaction Z-score [2, 12]: -0.0809 ± 0.56
- promoter activity interaction Z-score [2, 13]: -0.345 ± 0.18
- promoter activity interaction Z-score [2, 14]: 0.0824 ± 0.022
- promoter activity interaction Z-score [2, 15]: -0.272 ± 0.94
- promoter activity interaction Z-score [2, 16]: -2.17 ± 0.33
- promoter activity interaction Z-score [2, 17]: -0.213 ± 0.3
- promoter activity interaction Z-score [2, 18]: -0.078 ± 0.014
- promoter activity interaction Z-score [3, 8]: 4.02 ± 1.8
- promoter activity interaction Z-score [3, 9]: 2.83 ± 2.5
- promoter activity interaction Z-score [3, 10]: 3.22 ± 1.5
- promoter activity interaction Z-score [3, 11]: 4.01 ± 1.6
- promoter activity interaction Z-score [3, 12]: 4.44 ± 2.9
- promoter activity interaction Z-score [3, 13]: 4.37 ± 4.9
- promoter activity interaction Z-score [3, 14]: 3.77 ± 4.2
- promoter activity interaction Z-score [3, 15]: 3.43 ± 1.9
- promoter activity interaction Z-score [3, 16]: -0.0263 ± 3.9
- promoter activity interaction Z-score [3, 18]: -0.772
- promoter activity interaction Z-score [3, 19]: -2.44
- promoter activity interaction Z-score [4, 8]: -1.9 ± 0.13
- promoter activity interaction Z-score [4, 9]: -2.77 ± 0.23
- promoter activity interaction Z-score [4, 10]: -1.66 ± 0.048
- promoter activity interaction Z-score [4, 11]: -2.35 ± 0.33
- promoter activity interaction Z-score [4, 12]: -2.21 ± 0.12
- promoter activity interaction Z-score [4, 13]: -2.09 ± 0.24
- promoter activity interaction Z-score [4, 14]: -2.11 ± 0.083
- promoter activity interaction Z-score [4, 15]: -1.66 ± 0.9
- promoter activity interaction Z-score [4, 16]: -4.75 ± 0.23
- promoter activity interaction Z-score [4, 17]: -0.357 ± 0.99
- promoter activity interaction Z-score [4, 18]: -1.4
- promoter activity interaction Z-score [5, 8]: 0.201 ± 0.071
- promoter activity interaction Z-score [5, 9]: 0.637 ± 0.17
- promoter activity interaction Z-score [5, 10]: 0.258 ± 0.11
- promoter activity interaction Z-score [5, 11]: 3.14 ± 1.1
- promoter activity interaction Z-score [5, 12]: 1.35 ± 0.47
- promoter activity interaction Z-score [5, 13]: 1.62 ± 0.14
- promoter activity interaction Z-score [5, 14]: 1.1974 ± 0.00038
- promoter activity interaction Z-score [5, 15]: 3.99 ± 0.81
- promoter activity interaction Z-score [5, 16]: 0.664 ± 0.51
- promoter activity interaction Z-score [5, 17]: 2.07 ± 0.33
- promoter activity interaction Z-score [5, 18]: 1.44 ± 0.33
- promoter activity interaction Z-score [5, 19]: 1.96
- promoter activity interaction Z-score [6, 8]: 1.16 ± 0.087
- promoter activity interaction Z-score [6, 9]: 0.114 ± 1.9
- promoter activity interaction Z-score [6, 10]: 0.468 ± 0.18
- promoter activity interaction Z-score [6, 11]: 2.16 ± 2.1
- promoter activity interaction Z-score [6, 12]: 3.8 ± 1.3
- promoter activity interaction Z-score [6, 13]: 1.91 ± 0.99
- promoter activity interaction Z-score [6, 14]: 1.62 ± 0.65
- promoter activity interaction Z-score [6, 15]: 3.3 ± 1.4
- promoter activity interaction Z-score [6, 16]: 0.0472 ± 0.77
- promoter activity interaction Z-score [6, 17]: 0.874 ± 2.2
- promoter activity interaction Z-score [6, 18]: 1.26 ± 0.65
- promoter activity interaction Z-score [6, 19]: 3.6044 ± 0.00012

Compound: C[C@H]1[C@H](NC(=O)/C(=N\OC(C)(C)C(=O)O)c2csc(N)n2)C(=O)N1S(=O)(=O)O [Aztreonam]
- promoter activity interaction Z-score [1, 20]: -0.253 ± 0.084
- promoter activity interaction Z-score [1, 21]: -0.209 ± 1.9
- promoter activity interaction Z-score [1, 22]: -0.333 ± 0.022
- promoter activity interaction Z-score [1, 23]: -0.321 ± 0.053
- promoter activity interaction Z-score [1, 24]: 0.0466 ± 0.11
- promoter activity interaction Z-score [1, 25]: 1.29 ± 1.5
- promoter activity interaction Z-score [1, 26]: -0.509 ± 0.068
- promoter activity interaction Z-score [1, 27]: -0.163 ± 0.42
- promoter activity interaction Z-score [1, 28]: -0.332 ± 0.23
- promoter activity interaction Z-score [1, 29]: 0.66 ± 1.8
- promoter activity interaction Z-score [1, 30]: -0.535 ± 0.26
- promoter activity interaction Z-score [1, 31]: -0.424 ± 0.41
- promoter activity interaction Z-score [7, 20]: -0.108 ± 0.36
- promoter activity interaction Z-score [7, 21]: 0.583 ± 0.95
- promoter activity interaction Z-score [7, 22]: -0.202 ± 0.19
- promoter activity interaction Z-score [7, 23]: -0.188 ± 0.0033
- promoter activity interaction Z-score [7, 24]: 0.0506 ± 0.094
- promoter activity interaction Z-score [7, 25]: -0.139 ± 0.26
- promoter activity interaction Z-score [7, 26]: -0.0608 ± 0.52
- promoter activity interaction Z-score [7, 27]: -0.218 ± 0.047
- promoter activity interaction Z-score [7, 28]: 0.0487 ± 0.33
- promoter activity interaction Z-score [7, 29]: 0.0272 ± 0.41
- promoter activity interaction Z-score [7, 30]: -0.0627 ± 0.18
- promoter activity interaction Z-score [7, 31]: -0.214 ± 0.088
- promoter activity interaction Z-score [2, 20]: -0.16 ± 0.07
- promoter activity interaction Z-score [2, 21]: 0.09 ± 0.019
- promoter activity interaction Z-score [2, 22]: -0.0804 ± 0.089
- promoter activity interaction Z-score [2, 23]: -0.271 ± 0.15
- promoter activity interaction Z-score [2, 24]: 0.0711 ± 0.15
- promoter activity interaction Z-score [2, 25]: 0.045 ± 0.1
- promoter activity interaction Z-score [2, 26]: -0.174 ± 0.022
- promoter activity interaction Z-score [2, 27]: 0.375 ± 0.11
- promoter activity interaction Z-score [2, 28]: -0.368 ± 0.07
- promoter activity interaction Z-score [2, 29]: 0.0282 ± 0.096
- promoter activity interaction Z-score [2, 30]: -0.184 ± 0.33
- promoter activity interaction Z-score [2, 31]: -0.331 ± 0.2
- promoter activity interaction Z-score [3, 20]: 0.304 ± 0.71
- promoter activity interaction Z-score [3, 21]: 1.01 ± 0.48
- promoter activity interaction Z-score [3, 22]: 0.73 ± 0.63
- promoter activity interaction Z-score [3, 23]: -0.689 ± 0.21
- promoter activity interaction Z-score [3, 24]: 0.141 ± 0.14
- promoter activity interaction Z-score [3, 25]: 1.02 ± 0.8
- promoter activity interaction Z-score [3, 26]: -0.364 ± 0.87
- promoter activity interaction Z-score [3, 27]: 0.129 ± 0.2
- promoter activity interaction Z-score [3, 28]: -0.19 ± 0.57
- promoter activity interaction Z-score [3, 29]: 1.43 ± 0.23
- promoter activity interaction Z-score [3, 30]: -0.565 ± 1.7
- promoter activity interaction Z-score [3, 31]: -0.303 ± 0.73
- promoter activity interaction Z-score [4, 20]: -0.543 ± 0.46
- promoter activity interaction Z-score [4, 21]: 1.13 ± 0.88
- promoter activity interaction Z-score [4, 22]: -0.203 ± 0.46
- promoter activity interaction Z-score [4, 23]: -1.41 ± 0.17
- promoter activity interaction Z-score [4, 24]: 0.385 ± 0.037
- promoter activity interaction Z-score [4, 25]: 1.33 ± 2
- promoter activity interaction Z-score [4, 26]: -0.405 ± 0.69
- promoter activity interaction Z-score [4, 27]: -0.722 ± 0.24
- promoter activity interaction Z-score [4, 28]: -0.69 ± 0.072
- promoter activity interaction Z-score [4, 29]: -0.124 ± 0.43
- promoter activity interaction Z-score [4, 30]: -1.16 ± 1.2
- promoter activity interaction Z-score [4, 31]: -1.07 ± 0.27
- promoter activity interaction Z-score [5, 20]: 0.278 ± 0.064
- promoter activity interaction Z-score [5, 21]: 0.333 ± 0.11
- promoter activity interaction Z-score [5, 22]: -0.00514 ± 0.076
- promoter activity interaction Z-score [5, 23]: -0.126 ± 0.11
- promoter activity interaction Z-score [5, 24]: 0.305 ± 0.13
- promoter activity interaction Z-score [5, 25]: 0.172 ± 0.0071
- promoter activity interaction Z-score [5, 26]: -0.21 ± 0.25
- promoter activity interaction Z-score [5, 27]: 0.164 ± 0.46
- promoter activity interaction Z-score [5, 28]: 0.0318 ± 0.13
- promoter activity interaction Z-score [5, 29]: 0.1912 ± 0.0014
- promoter activity interaction Z-score [5, 30]: -0.194 ± 0.19
- promoter activity interaction Z-score [5, 31]: -0.106 ± 0.33
- promoter activity interaction Z-score [5, 32]: -0.0693 ± 0.29
- promoter activity interaction Z-score [6, 20]: -0.174 ± 0.12
- promoter activity interaction Z-score [6, 21]: 0.0726 ± 0.53
- promoter activity interaction Z-score [6, 22]: -0.67 ± 1.8
- promoter activity interaction Z-score [6, 23]: -1.94 ± 0.062
- promoter activity interaction Z-score [6, 24]: 0.647 ± 0.59
- promoter activity interaction Z-score [6, 25]: -0.497 ± 0.27
- promoter activity interaction Z-score [6, 26]: -0.241 ± 1
- promoter activity interaction Z-score [6, 27]: -0.196 ± 0.045
- promoter activity interaction Z-score [6, 28]: 0.105 ± 0.69
- promoter activity interaction Z-score [6, 29]: -0.22 ± 1.1
- promoter activity interaction Z-score [6, 30]: 1.61 ± 1
- promoter activity interaction Z-score [6, 31]: -0.251 ± 0.32
- promoter activity interaction Z-score [6, 32]: -1.04
